Screening data: PubChem BioAssay, several laboratories
In the library only some 4.2% were active in any assay of this set; here they are far more common.
esBAF inh – Bmi1 luciferase reporter increase in mESCs, primary screen, esBAF inhibitor project, mouse ES cells, Bmi1 luciferase knock-in, single point | 24 h; 100% = twice the neutral-well signal | AID 602393, 2012 | 350,000 compounds, 2% hits | reporter increase, % at 12.5 µM; in the data active = activation above about 40%; inconclusive = no clear call, values can overlap the other calls;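 note: 0% = median of the plate's neutral control wells and 100% = double that signal; a rise in the Bmi1 reporter signal indicates esBAF inhibition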
FXN GAA850 act – FXN promoter activators, primary screen, cell-based, luciferase luminescence, HEK293 lucGAA850 | activation, % at 6 µM | HEK293 lucGAA850 FXN promoter luciferase reporter, 24 h; percent of 10 µM SAHA response | 360,000 compounds, 0.56% hits | AID 540364, 2011;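 active = activation above the average of all compounds screened plus 3 SD, cutoff fixed separately per campaign, cut at about 7.5% in these data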;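 note: 0% = DMSO wells and 100% = 10 µM SAHA wells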
Wnt act – Wnt/beta-catenin pathway activators, primary screen, cell-based, plate reader, single point | Wnt/beta-catenin reporter cell assay, activator | activation, % at 9.35 µM | 300,000 compounds, 1.2% hits | AID 743398, 2014; in the data active = activation above about 30%, passing the limit was not always enough; inconclusive = no clear call, values can overlap the other calls;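 note: 0% = neutral control wells and 100% = positive control wells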
MITF act – activators of MITF-driven TRPM1 promoter reporter, primary screen, cell-based, SK-MEL-5, luciferase, single point | SK-MEL-5 TRPM1-promoter luciferase, 24 h; % of positive control, neutral wells = 0 | activation, % at 12.5 µM | 300,000 compounds, 0.75% hits | AID 588334, 2011;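 active = mean activation of at least 80% with every replicate also reaching 80%; inconclusive = mean reaches 80% but some replicate falls short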;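 note: 0% = neutral control wells and 100% = parthenolide positive control wells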
AHR act – AHR activators, primary screen, cell-based, luminescence, luciferase reporter, human. Aryl hydrocarbon receptor (Homo sapiens), P35869. activation, % at 5 µM. AHR-responsive luciferase reporter cells. 320,000 compounds, 2.5% hits; in the data active = activation above about 47%;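 note: 0% = vehicle wells and 100% = reference agonist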
Target sequence (P35869 whole entry, looked up): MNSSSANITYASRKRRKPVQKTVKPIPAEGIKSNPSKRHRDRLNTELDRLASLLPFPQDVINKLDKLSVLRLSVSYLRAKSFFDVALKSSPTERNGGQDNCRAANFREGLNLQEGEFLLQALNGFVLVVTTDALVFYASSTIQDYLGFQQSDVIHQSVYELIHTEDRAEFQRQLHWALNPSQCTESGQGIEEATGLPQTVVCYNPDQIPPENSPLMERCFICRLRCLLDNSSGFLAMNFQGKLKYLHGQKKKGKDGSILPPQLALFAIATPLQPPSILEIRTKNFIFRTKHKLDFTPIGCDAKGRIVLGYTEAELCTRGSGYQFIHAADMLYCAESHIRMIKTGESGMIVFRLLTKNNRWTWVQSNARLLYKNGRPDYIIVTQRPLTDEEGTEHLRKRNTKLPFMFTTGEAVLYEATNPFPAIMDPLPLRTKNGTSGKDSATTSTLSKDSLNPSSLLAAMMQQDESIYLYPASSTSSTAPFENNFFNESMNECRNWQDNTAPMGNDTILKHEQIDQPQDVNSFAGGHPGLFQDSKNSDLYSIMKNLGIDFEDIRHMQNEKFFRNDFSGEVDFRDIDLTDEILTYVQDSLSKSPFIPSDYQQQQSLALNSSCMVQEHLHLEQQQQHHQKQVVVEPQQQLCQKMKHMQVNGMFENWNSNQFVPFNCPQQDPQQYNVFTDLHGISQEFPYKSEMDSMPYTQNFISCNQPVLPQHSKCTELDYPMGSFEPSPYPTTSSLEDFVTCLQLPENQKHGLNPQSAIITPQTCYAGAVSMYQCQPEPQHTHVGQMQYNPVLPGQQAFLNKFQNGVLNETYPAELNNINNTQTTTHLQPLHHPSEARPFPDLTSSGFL
AHR act cf – AHR activators, confirmation, cell-based, luminescence, luciferase reporter, human; shares compounds with AHR act; human cells, AHR-responsive luciferase reporter; activation, % at 9 µM; 2,300 compounds, 87% hits; AID 2845, 2010; in the data active = activation above about 49%;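 note: HepG2 hepatoma cells carrying a DRE-driven firefly luciferase reporter; 0% = vehicle wells and 100% = reference agonist wells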
PXR counter – human PXR activators, counter-screen for AHR activator project, cell-based, luciferase luminescence. 2,300 compounds, 88% hits. activation, % at 11.6 µM. cell-based PXR reporter. shares compounds with AHR act. AID 434939, 2010; in the data active = activation above about 11%;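 note: human hepatoma DPX-2 cells expressing full-length human PXR; 0% = DMSO and 100% = reference agonist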
* marks the source's active call; other numbers are inactive results; u = inconclusive; x = not tested or not shown.

SMILES	esBAF inh	FXN GAA850 act	Wnt act	MITF act	AHR act	AHR act cf	PXR counter
O=[N+]([O-])c1ccc(/C=C/c2ccc3cccc(O)c3n2)cc1	28	3	30	18	9	x	x
CNC(=O)c1cc2c(ccc3ccccc32)o1	x	5	26	-1	108*	102*	13*
C[C@H]1CN([C@@H](C)CO)C(=O)Cc2cc(NS(=O)(=O)c3cn(C)cn3)ccc2O[C@@H]1CN(C)Cc1ccc(C(=O)Nc2ccccc2N)cc1	5	x	x	x	x	x	x
O=C(NC(=S)Nc1sc2c(c1C(=O)O)CCCC2)c1ccccc1	9	0	2	x	81*	112*	16*
N#Cc1c(-c2ccc(Br)cc2)cc(-c2cccnc2)nc1N	x	4	-2	5	93*	73*	18*
S=C(NNc1ccc2ccccc2c1)NC1CCCCC1	x	-1	x	-15	108*	90*	99*
O=C(NNC(=O)c1sccc1-n1cccc1)c1ccccc1	-5	0	-2	-10	137*	128*	48*
COc1ccc(-c2oc3ccc(N4CCOCC4)cc3c2C#Cc2ccc(N)cc2)cc1	-44	-1	-14	2	95*	52*	x
CCc1ccc(S(=O)(=O)/N=C2\C=CC(=O)c3ccccc32)cc1	x	x	x	x	112*	93*	164*
CC1CC1c1ccc(/C=C(\C#N)C(=O)Nc2ccc(Cl)cc2)o1 (stereo unspecified)	x	4	x	45	90*	44	45*
O=C(NCCO)C(=O)Nc1cc2c3c(c1)CC(=O)N3CCC2	-2	1	0	6	0	x	x
COCC(=O)N1C[C@@H](C)[C@H](OC)CN(C)C(=O)c2cc(NC(=O)c3cc(C)on3)ccc2OC[C@H]1C	5	x	x	x	x	x	x
COc1cccc2sc(N)nc12	1	4	8	7	-1	x	x
CCC1=NN=C(c2ccc(F)cc2)C(c2c[nH]c3ccccc23)N1O (stereo unspecified)	-5	0	x	x	87*	78*	20*
Cc1nn(CC(=O)c2ccc3c(c2)OCCO3)c(=O)c(C#N)c1C	-1	-2	-2	2	88*	91*	18*
O=C(/C=C/Nc1ccc(F)cc1F)c1cccs1	x	-2	13	-11	86*	108*	86*
O=C(NCC1CCCO1)Nc1cc(Cl)cc(Cl)c1 (stereo unspecified)	x	2	2	33	12	x	x
COC(=O)c1ccc(NC(=O)Nc2ccc(OC)cc2)cc1	12	2	1	33	-4	x	x
Cc1nn(Cc2ccccc2Cl)c2sc(C(=O)NC(C)(C)C)cc12	x	1	x	1	15	x	x
CC(C)c1ccc(Nc2nc(NCc3ccco3)nc(N3CCOCC3)n2)cc1	9	2	-4	7	85*	86*	32*
Fc1ccc(Nc2nc(-c3cccnc3)cs2)cc1	x	7	25	68	39	x	x
COc1ccc(CNC(=O)CNC(=O)N2CC(=O)Nc3ccccc32)cc1	1	1	2	4	1	x	x
O=C(N[C@@H]1CC[C@H](CC(=O)N2CCc3ccccc3C2)O[C@H]1CO)C1CCC1	-3	x	x	x	x	x	x
CCOc1ccccc1NC(=O)NCc1ccc2c(c1)OCO2	2	1	0	2	97*	74*	40*
c1ccc2c(c1)oc1c(NCCCn3ccnc3)ncnc12	x	3	x	-16	106*	110*	22*
SMILES	esBAF inh	FXN GAA850 act	Wnt act	MITF act	AHR act	AHR act cf	PXR counter
CNC(=O)c1c(NC(=O)c2nc3ccccc3s2)sc2c1CCC2	75*	2	x	u	112*	79*	29*
c1csc(C2Nc3ccccc3-c3nc4ccccc4n32)c1 (stereo unspecified)	x	2	80*	36	133*	23	112*
CON/C=C(\C=Nc1ccc(Cl)cc1)c1ncc(C(F)(F)F)cc1Cl	-6	0	x	-15	112*	93*	14*
CC(C)C#Cc1cnc2c(c1)C(=O)N([C@@H](C)CO)C[C@@H](C)[C@H](CN(C)Cc1ccccc1)O2	1	x	x	x	x	x	x
O=C(Nc1cccc(-c2nc3cc(Cl)ccc3o2)c1)C1CCCO1 (stereo unspecified)	29	3	x	18	118*	126*	x
CC1CCc2sc(C(=O)N=Nc3c(O)[nH]c4ccccc34)cc2C1 (stereo unspecified)	x	x	x	x	84*	103*	8
COc1ccc(OC)c(NC2=NC3(CCCC3)N=C(N)N2)c1	-4	-3	2	1	84*	61*	11*
CN1c2ccc(C#Cc3cccnc3)cc2[C@H]2[C@H](CCN2C(=O)Nc2cc(F)ccc2F)[C@@H]1CO	6	x	x	x	x	x	x
CC(=O)C(C)Oc1ccc2c3c(c(=O)oc2c1)CCCC3 (stereo unspecified)	31	3	x	x	-8	x	x
N#C/C(=C\c1c(Cl)cccc1Cl)c1nc2ccccc2o1	x	0	x	2	2	x	x
O=C(C[C@H]1CC[C@@H]2[C@H](COC[C@@H](O)CN2Cc2ccc(C(F)(F)F)cc2)O1)NCCc1ccccc1	-1	x	x	x	x	x	x
COCC#Cc1cnc2c(c1)C(=O)N([C@@H](C)CO)C[C@@H](C)[C@H](CN(C)C(=O)CN1CCOCC1)O2	-1	x	x	x	x	x	x
S=C(c1ccc(-c2ccccc2Cl)o1)N1CCOCC1	31	4	x	76	6	x	x
OC(c1cccc(Cl)c1)c1ncc(-c2ccc3ccccc3c2)[nH]1 (stereo unspecified)	26	1	-3	x	x	x	x
CCOc1ccccc1NC(=O)Nc1ccncc1	-1	0	-1	2	139*	86*	18*
CC(C)n1cnc2c(Nc3ccc(F)c(Cl)c3)nc(NCCO)nc21	11	5	10	-9	93*	69*	135*
CCNC(=O)C[C@@H]1CC[C@H]2[C@H](COc3ccc(NC(=O)Nc4ccc(C)cc4)cc3C(=O)N2C)O1	6	x	x	x	x	x	x
CN(Cc1nccs1)C(=O)c1cc(COc2cccc3cnccc23)on1	-13	-3	-4	-9	10	x	x
Cc1c(C)n(C(=O)CN2CCC(C)CC2)c2ccccc12	7	1	-2	-5	83*	53*	15*
O=C1c2cccc3cccc(c23)C(=O)N1CCN1CCN(CC(O)COc2ccccc2)CC1 (stereo unspecified)	-9	0	-6	2	87*	59*	16*
Cn1c(=O)n(CCc2ccccc2)c2ccccc21	1	2	1	x	125*	111*	40*
Cc1[nH]n(C(N)=S)c(=O)c1N=Nc1cccc(Cl)c1	31	2	21	21	114*	115*	13*
Cc1cccc(NC(=O)Nc2ccc3c(c2)C(=O)N(C)[C@@H]2CC[C@H](CC(=O)NCc4ccccc4Cl)O[C@H]2CO3)c1	9	x	x	x	x	x	x
